Reference: PubChem BioAssay AID602293 (National Center for Advancing Translational Sciences (NCATS), 2012)
In all, about 1,300 compounds went through this assay and about 30 (2%) were called active. Where a call stands in place of a potency, no number is given. Roughly 10% stayed inconclusive and do not appear here. Calls come from the whole dose curve; as a rule, active = well fitted inhibition curve with a large enough effect; inconclusive = small, poorly fitted or top-dose-only effect; inactive = flat fitted curve, though single readings scatter. The full list was thinned out, with actives kept by preference.
Potency is the fitted concentration of half-maximal effect.

Experiment: qHTS for antagonists of the Thyroid Stimulation Hormone Receptor: Hit Validation in HTRF Activity in a Luteinizing Hormone Receptor Cell Line
Conditions: LHR-expressing cell line, cAMP HTRF, antagonist mode; series mostly up to 58 µM
Excerpt: The thyroid-stimulating hormone receptor (TSHR) is a member of the 7 trans-membrane-spanning receptor (7TMR) family of cell surface receptors. TSHR-mediated hyperthyroidism is important in thyroid pathology. The development of small molecule antagonists of TSHR may lead to therapeutic approaches for TSHR-mediated hyperthyroidism caused by constitutively activating mutations or stimulating auto-antibodies associated with Graves' disease. Graves' disease is the leading cause of hyperthyroidism and is caused by autoantibodies that stimulate TSHR (TsAbs) causing thyroid growth and unregulated overproduction of thyroid hormones and existing treatments have liabilities (agranulocytosis). In addition, TSHRs are known to be expressed in multiple extrathyroidal tissues including bone, brain, kidney, testis, fat and cells of the immune system but the role of the TSHR in these tissues is not clear. Therefore, TSHR antagonists/inverse agonists could be used as probes of extrathyroidal TSHR function. Finally, TSHR inverse agonists, which are a subclass of antagonists that inhibit agonist-independent (or basal or constitutive) TSHR signaling, could be used to inhibit TSH-independent signaling in patients with recurrent or metastatic thyroid cancer who are receiving thyroid hormone to suppress TSH.
In collaboration between scientist from the NCGC and the NIDDK, a miniaturized HTRF high-throughput screen was developed. It's a cell based assay, where an anti cAMP antibody contains a fluorescent cryptate tag (excitation 337 nm; emission 620 nm) and the acceptor is cAMP-d2 (excitation 620 nm; emission 665 nm). When antibody and cAMP-d2 interact and are excited by a 337 nm light, a FRET occurs resulting in emission at 665 nm. The assay is competition between cAMP-d2 and cAMP (from the cell lysate). The homogeneous protocol allows for one step dispense after stimulation that is automation friendly. In order to confirm specificity of the compounds to the TSHR, a confirmatory assay was conducted on a similar family member, the Luteinizing Hormone (LH) receptor, transfected into a HEK 293 cell line, using an orthogonal detection technology to measure cAMP stimulation: antibody-based Homogeneous Time Resolved Fluorescence (HTRF).
NIH Chemical Genomics Center [NCGC]
NIH Molecular Libraries Probe Centers Network [MLPCN]
Assay Provider: Marvin Gershengorn, NIDDK
Homogeneous Time Resolved Fluorescence (HTRF) cAMP Assay. HEK 293 cells stably transfected with a vector containing the LH receptor and maintained under hygromycin selection were obtained from the laboratory of Dr. Marvin Gershengorn. Compounds were assayed using a HTRF cAMP detection kit (Cisbio) on the LH receptor transfected cell line. Briefly, 750 cells were plated in 2.5 ul/well of complete media (DMEM containing 10 % FCS, and 100 uM RO 20-1724) in 1536 well solid bottom white plates and 23 nl/well compound in DMSO solution or controls was added. Following 30 minute incubation at room temperature, 2.5 ul/well of labeled d2 cAMP and 2.5 ul/well of anti-cAMP antibody (both diluted 1:20 in lysis buffer) were added to each well using a flying reagent dispenser (Aurora Discovery, San Diego) . Plates were measured using the Envision plate reader (PerkinElmer, Boston, MA) with excitation at 330 nm and emissions of 615 nm and 660 nm.
For `COc1ccc(-[n+]2c(-c3ccccc3)cc(-c3ccc(C)cc3)cc2-c2ccccc2)cc1`, the Potency was “inactive”. With `Cc1ccc(-c2cc(-c3ccccc3)cc(-c3ccccc3)[n+]2-c2ccccc2)cc1` the Potency was 42.6 µM (active). For `O=C(C1CCN(c2nc3ccc(Br)cc3s2)CC1)N1CCC2(CC1)OCCO2`, the Potency was “inactive”. In the case of `C[C@H]1O[C@@H](OC2CC[C@]3(C=O)[C@H]4CC[C@]5(C)[C@@H](C6=CC(=O)OC6)CC[C@]5(O)[C@@H]4CC[C@]3(O)C2)CC2OC(C)(C)OC21` (stereo not given in full), the Potency is reported as “inactive”. For `COC(=O)C1=C(c2ccc(-c3ccccc3)c(F)c2)C[C@@H]2CC[C@H]1N2C(=O)NCC1CC1`, the Potency was “inactive”. With `OCC[n+]1c2ccccc2nc2ccc(N3CCOCC3)cc21` the Potency was “inactive”. For `CN(C)CC1Oc2ccccc2OC1(O)c1ccccc1` (stereo not given), the Potency was “inactive”. For `N#CC(C#N)=NNc1ccc(-n2ccc(C(F)(F)F)n2)cc1`, the Potency was “inactive”. With `Cc1ccc(C[n+]2c(-c3ccc(C)cc3)cc(-c3ccc(C)cc3)cc2-c2ccc(C)cc2)cc1` the Potency was 37.9 µM (active). With `COc1cc2c(cc1/C=C/[N+](=O)[O-])OCO2` the Potency was “inactive”. With `COC(=O)C1=C(c2ccc(OC(F)(F)F)cc2)C[C@@H]2CC[C@H]1N2C(=O)N1CCC(C)CC1` the Potency was “inactive”. For `Oc1ccc(-[n+]2c(-c3ccccc3)cc(-c3ccccc3)cc2-c2ccccc2)cc1`, the Potency was 39.8 µM (active). With `CC(=O)c1ccc2c(c1)C1C(Cl)C(Sc3ccccc3[N+](=O)[O-])CC1C(C(=O)O)N2` (stereo not given) the Potency was “inactive”. In the case of `COC(=O)C1=C(c2ccc(-c3ccccc3)c(F)c2)C[C@@H]2CC[C@H]1N2C(=O)N1CCOCC1`, the Potency is reported as “inactive”. In the case of `C[C@]12CC[C@H]3C(CCC4(O)CC(O)CC[C@]34C=O)C1=CC[C@H]2c1ccc(=O)oc1` (stereo not given in full), the Potency is reported as “inactive”.
